Data from paper PMC7862700, “An all-to-all approach to the identification of sequence-specific readers for epigenetic DNA modifications on cytosine”.

Legend:
Assay in all cases: DAPPL (digital affinity profiling via proximity ligation, sequencing); 10 mM Tris-HCl pH 7.5, 50 mM NaCl, 1 mM DTT, 4% glycerol, room temperature, 30 min; GST-TFs on glutathione beads, 16-mer random dsDNA library, 0.1% formaldehyde crosslink after washing; high values mean tight binding
Conditions in all cases: protein: recombinant; tags: N-terminal GST; dsDNA, one strand shown
FLI1 = biological target: T1, FLI1 (Homo sapiens, UniProt Q01543 1-452)
T1 sequence: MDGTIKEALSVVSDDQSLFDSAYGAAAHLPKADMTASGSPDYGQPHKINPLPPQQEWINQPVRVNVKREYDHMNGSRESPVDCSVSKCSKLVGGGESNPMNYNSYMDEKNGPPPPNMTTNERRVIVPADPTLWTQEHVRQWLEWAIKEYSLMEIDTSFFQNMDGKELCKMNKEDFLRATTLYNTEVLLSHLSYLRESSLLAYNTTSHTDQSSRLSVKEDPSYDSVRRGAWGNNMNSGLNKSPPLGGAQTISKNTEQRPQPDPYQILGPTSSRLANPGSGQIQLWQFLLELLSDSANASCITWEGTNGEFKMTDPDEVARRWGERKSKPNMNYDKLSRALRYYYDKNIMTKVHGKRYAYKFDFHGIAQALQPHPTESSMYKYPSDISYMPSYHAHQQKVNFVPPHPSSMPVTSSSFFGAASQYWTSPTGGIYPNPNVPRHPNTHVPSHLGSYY
How it was run: (§1)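 Binding signal is defined as a hexamer's read frequency for one factor over its frequency for the tag-only sample. To obtain reads, GST-fused human transcription factors were expressed in yeast, captured on glutathione beads, barcoded with DNA and pooled with that sample. Pools met 200 nmole of a 16-mer random double-stranded DNA library in Tris/NaCl/DTT/glycerol buffer for 30 min at room temperature before washing, 0.1% formaldehyde crosslinking, proximity ligation (BsaI/T4 ligase, 1 h, 37 °C), PCR and Illumina NextSeq500 sequencing.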

ELK1 = biological target: T2, ELK1 (Homo sapiens, UniProt P19419 1-428)
T2 sequence: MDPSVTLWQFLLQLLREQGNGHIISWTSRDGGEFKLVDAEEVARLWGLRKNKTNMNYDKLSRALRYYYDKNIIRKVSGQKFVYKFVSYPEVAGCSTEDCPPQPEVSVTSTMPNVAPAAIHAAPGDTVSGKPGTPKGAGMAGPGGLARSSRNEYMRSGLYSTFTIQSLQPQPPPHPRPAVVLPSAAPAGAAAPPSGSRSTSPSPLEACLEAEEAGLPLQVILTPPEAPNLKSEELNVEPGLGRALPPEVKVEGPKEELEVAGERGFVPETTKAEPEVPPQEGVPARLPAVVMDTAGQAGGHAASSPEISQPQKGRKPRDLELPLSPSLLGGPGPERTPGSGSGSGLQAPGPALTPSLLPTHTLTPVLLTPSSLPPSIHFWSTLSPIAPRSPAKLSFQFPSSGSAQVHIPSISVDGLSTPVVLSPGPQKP
How it was run: as §1

GABPA = biological target: T3, GABPA (Homo sapiens, UniProt Q06546 1-454)
T3 sequence: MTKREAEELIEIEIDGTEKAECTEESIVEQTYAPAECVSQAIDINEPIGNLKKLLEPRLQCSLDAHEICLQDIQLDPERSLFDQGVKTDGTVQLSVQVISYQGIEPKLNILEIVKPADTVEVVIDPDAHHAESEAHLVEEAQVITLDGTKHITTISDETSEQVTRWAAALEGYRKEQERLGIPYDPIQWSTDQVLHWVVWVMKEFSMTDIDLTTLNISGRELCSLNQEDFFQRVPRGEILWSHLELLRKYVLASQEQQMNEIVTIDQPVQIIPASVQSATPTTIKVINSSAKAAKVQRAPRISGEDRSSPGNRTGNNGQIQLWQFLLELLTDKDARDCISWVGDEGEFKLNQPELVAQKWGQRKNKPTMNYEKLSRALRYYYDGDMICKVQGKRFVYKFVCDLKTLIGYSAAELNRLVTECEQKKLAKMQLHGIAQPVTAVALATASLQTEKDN
How it was run: as §1

ERG = biological target: T4, ERG (Homo sapiens, UniProt P11308 1-479)
T4 sequence: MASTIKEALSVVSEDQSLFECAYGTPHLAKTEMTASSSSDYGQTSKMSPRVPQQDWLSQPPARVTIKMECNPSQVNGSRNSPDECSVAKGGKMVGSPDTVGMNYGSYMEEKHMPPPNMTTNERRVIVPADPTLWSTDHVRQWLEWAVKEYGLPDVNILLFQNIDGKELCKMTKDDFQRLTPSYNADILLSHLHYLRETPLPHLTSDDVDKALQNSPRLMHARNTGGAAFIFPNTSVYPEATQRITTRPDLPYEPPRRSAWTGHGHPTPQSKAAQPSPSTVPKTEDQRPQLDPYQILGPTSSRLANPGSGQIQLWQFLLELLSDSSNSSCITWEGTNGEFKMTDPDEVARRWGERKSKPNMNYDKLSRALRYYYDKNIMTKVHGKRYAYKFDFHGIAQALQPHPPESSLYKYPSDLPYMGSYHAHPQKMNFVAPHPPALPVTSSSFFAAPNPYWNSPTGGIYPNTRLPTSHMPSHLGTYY
How it was run: as §1

ELF1 = ELF1 (Homo sapiens, UniProt P32519 1-619)
Chain of ELF1 (P32519 whole entry): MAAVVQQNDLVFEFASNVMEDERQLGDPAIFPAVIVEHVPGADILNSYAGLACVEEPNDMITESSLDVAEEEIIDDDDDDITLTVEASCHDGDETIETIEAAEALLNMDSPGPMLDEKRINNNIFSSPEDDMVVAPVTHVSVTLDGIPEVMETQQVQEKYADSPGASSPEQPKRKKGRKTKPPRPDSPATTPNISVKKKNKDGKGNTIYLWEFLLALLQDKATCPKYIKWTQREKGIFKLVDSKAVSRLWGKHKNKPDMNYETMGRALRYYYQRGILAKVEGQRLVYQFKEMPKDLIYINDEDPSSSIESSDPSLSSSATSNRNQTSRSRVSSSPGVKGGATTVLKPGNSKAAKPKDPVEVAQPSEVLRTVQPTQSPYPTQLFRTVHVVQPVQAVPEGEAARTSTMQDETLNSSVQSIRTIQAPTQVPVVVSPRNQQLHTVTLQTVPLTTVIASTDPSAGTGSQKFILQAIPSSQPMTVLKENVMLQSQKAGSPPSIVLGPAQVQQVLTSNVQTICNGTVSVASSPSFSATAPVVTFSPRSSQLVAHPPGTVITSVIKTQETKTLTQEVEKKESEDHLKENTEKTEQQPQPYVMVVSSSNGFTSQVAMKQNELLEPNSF
How it was run: as §1

EHF = biological target: T5, EHF (Homo sapiens, UniProt Q9NZC4 1-300)
T5 sequence: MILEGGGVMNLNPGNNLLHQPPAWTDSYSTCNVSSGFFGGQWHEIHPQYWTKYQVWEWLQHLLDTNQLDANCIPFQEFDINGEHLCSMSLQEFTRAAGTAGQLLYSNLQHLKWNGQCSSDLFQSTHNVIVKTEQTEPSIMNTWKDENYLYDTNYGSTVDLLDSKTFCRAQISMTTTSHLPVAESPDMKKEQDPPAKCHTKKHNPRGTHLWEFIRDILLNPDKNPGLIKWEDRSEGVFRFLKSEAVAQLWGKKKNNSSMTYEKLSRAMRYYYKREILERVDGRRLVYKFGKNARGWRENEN
How it was run: as §1

SPI1 = SPI1 (Homo sapiens, UniProt P17947 1-270)
How it was run: as §1

SPIB = SPIB (Homo sapiens, UniProt Q01892 1-262)
Chain of SPIB (Q01892 whole entry): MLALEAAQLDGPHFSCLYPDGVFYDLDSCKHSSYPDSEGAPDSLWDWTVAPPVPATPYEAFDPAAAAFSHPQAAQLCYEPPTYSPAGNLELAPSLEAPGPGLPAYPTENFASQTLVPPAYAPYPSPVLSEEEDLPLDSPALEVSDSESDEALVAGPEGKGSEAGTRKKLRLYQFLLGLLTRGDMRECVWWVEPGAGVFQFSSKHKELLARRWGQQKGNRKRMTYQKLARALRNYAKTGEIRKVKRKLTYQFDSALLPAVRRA
How it was run: as §1

ELK3 = biological target: T6, ELK3 (Homo sapiens, UniProt P41970 1-407)
T6 sequence: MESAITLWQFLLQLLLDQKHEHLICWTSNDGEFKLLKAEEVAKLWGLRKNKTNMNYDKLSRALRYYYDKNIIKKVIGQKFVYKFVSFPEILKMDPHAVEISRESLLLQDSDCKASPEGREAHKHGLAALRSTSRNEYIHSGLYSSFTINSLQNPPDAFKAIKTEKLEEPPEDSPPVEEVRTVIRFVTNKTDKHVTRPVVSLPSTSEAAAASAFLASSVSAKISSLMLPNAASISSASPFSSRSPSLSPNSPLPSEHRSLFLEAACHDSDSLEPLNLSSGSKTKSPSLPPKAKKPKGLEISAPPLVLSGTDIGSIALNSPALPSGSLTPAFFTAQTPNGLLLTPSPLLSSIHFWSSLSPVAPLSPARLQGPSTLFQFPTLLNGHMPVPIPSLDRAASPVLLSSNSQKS
How it was run: as §1

FEV = biological target: T7, FEV (Homo sapiens, UniProt Q99581 1-238)
T7 sequence: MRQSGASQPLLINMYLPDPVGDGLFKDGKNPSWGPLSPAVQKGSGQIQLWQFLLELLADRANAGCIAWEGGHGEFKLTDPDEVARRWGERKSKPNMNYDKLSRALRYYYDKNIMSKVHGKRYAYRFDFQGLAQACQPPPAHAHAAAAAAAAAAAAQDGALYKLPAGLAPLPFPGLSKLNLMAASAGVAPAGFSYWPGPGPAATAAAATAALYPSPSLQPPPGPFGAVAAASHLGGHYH
How it was run: as §1

ETV5 = ETV5 (Homo sapiens, UniProt P41161 1-510)
Chain of ETV5 (P41161 whole entry): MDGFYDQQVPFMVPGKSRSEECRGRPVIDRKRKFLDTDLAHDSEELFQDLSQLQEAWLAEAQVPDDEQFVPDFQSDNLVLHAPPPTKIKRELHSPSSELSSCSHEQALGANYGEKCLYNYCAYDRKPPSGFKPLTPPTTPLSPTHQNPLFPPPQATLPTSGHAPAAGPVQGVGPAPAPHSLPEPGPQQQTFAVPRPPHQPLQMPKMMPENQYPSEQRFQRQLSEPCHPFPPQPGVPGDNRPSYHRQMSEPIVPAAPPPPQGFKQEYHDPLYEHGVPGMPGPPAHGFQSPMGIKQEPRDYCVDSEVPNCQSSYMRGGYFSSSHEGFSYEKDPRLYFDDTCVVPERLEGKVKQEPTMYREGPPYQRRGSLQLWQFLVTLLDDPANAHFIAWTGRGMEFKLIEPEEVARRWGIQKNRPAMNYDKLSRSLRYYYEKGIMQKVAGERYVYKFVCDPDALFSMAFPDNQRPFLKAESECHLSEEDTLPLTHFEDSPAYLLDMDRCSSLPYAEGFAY
How it was run: as §1

SPIC = biological target: T8, SPIC (Homo sapiens, UniProt Q8N5J4 1-248)
T8 sequence: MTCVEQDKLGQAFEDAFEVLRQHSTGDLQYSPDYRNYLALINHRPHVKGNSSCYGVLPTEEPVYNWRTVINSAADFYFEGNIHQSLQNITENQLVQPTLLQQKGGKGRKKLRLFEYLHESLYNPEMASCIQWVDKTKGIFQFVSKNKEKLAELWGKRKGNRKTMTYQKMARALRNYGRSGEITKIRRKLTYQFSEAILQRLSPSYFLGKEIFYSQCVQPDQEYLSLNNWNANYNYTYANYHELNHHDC
How it was run: as §1

ELF4 = ELF4 (Homo sapiens, UniProt Q99607 1-663)
Chain of ELF4 (Q99607 whole entry): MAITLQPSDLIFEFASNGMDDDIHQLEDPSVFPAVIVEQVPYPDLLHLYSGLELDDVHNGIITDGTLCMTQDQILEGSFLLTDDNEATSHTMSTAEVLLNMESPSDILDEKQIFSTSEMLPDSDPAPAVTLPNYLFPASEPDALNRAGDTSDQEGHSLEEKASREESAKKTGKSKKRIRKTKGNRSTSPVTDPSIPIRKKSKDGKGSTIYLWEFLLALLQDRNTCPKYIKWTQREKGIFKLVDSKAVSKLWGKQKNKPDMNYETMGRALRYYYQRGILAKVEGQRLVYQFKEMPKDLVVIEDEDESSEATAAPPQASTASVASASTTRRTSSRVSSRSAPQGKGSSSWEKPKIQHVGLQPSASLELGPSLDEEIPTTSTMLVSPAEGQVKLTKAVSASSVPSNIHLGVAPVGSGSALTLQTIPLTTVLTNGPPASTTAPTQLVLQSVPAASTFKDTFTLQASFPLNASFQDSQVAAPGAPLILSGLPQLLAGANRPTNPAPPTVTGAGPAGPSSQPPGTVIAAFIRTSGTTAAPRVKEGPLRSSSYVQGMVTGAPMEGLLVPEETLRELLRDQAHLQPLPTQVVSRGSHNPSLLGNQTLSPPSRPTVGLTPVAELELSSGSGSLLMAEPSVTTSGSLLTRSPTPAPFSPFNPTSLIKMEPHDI
How it was run: as §1

ELK4 = biological target: T9, ELK4 (Homo sapiens, UniProt P28324-2 1-405)
T9 sequence: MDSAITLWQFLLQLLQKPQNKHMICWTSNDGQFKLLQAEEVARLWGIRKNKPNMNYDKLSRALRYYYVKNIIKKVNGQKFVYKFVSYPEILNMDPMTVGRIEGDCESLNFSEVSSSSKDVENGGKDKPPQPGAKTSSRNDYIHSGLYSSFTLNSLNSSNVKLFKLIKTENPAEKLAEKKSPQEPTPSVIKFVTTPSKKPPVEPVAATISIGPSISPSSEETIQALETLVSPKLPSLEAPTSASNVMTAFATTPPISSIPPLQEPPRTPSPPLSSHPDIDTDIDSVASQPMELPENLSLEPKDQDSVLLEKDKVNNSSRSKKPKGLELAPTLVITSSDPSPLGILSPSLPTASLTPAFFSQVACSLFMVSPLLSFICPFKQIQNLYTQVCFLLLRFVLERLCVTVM
How it was run: as §1

ETV2 = biological target: T10, ETV2 (Homo sapiens, UniProt O00321 1-342)
T10 sequence: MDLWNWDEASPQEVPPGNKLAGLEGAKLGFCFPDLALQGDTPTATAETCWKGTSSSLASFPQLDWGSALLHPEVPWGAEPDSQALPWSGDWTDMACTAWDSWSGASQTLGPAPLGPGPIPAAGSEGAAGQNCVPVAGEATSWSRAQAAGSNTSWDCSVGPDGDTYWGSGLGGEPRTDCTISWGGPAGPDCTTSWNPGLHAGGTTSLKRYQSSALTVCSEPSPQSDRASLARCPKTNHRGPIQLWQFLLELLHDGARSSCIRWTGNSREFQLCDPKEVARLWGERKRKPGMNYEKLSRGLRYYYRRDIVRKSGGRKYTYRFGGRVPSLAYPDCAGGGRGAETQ
How it was run: as §1

ETV1 = ETV1 (Homo sapiens, UniProt P50549 1-477)
Chain of ETV1 (P50549 whole entry): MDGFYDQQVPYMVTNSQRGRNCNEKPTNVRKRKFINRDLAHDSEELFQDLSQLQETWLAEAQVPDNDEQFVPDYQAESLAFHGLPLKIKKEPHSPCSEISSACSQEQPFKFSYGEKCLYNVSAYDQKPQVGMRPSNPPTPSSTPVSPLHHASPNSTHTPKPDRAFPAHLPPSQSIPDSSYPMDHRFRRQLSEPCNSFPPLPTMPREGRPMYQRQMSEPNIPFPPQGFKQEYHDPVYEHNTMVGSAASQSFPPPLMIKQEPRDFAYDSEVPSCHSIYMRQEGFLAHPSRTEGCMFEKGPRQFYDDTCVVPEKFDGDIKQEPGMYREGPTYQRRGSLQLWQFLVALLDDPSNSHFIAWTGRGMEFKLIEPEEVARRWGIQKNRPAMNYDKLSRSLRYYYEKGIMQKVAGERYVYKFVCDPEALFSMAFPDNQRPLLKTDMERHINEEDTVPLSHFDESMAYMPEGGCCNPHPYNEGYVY
How it was run: as §1

Sequence | binding signal (FLI1) | binding signal (ELK1) | binding signal (GABPA) | binding signal (ERG) | binding signal (ELF1) | binding signal (EHF) | binding signal (SPI1) | binding signal (SPIB) | binding signal (ELK3) | binding signal (FEV) | binding signal (ETV5) | binding signal (SPIC) | binding signal (ELF4) | binding signal (ELK4) | binding signal (ETV2) | binding signal (ETV1)
GTCCAC | 1.03 fold enrichment (6-mer frequency, TF over GST control) | 1.07 fold enrichment (6-mer frequency, TF over GST control) | 1.11 fold enrichment (6-mer frequency, TF over GST control) | 1.03 fold enrichment (6-mer frequency, TF over GST control) | 1.02 fold enrichment (6-mer frequency, TF over GST control) | 1.12 fold enrichment (6-mer frequency, TF over GST control) | 1.02 fold enrichment (6-mer frequency, TF over GST control) | 1.09 fold enrichment (6-mer frequency, TF over GST control) | 1.04 fold enrichment (6-mer frequency, TF over GST control) | 1.08 fold enrichment (6-mer frequency, TF over GST control) | 1.07 fold enrichment (6-mer frequency, TF over GST control) | 1.05 fold enrichment (6-mer frequency, TF over GST control) | 1.06 fold enrichment (6-mer frequency, TF over GST control) | 1.07 fold enrichment (6-mer frequency, TF over GST control) | 1.14 fold enrichment (6-mer frequency, TF over GST control) | 
ACCCTG | 1.05 fold enrichment (6-mer frequency, TF over GST control) | 1.09 fold enrichment (6-mer frequency, TF over GST control) | 1.06 fold enrichment (6-mer frequency, TF over GST control) | 1.05 fold enrichment (6-mer frequency, TF over GST control) | 1.13 fold enrichment (6-mer frequency, TF over GST control) |  | 1.05 fold enrichment (6-mer frequency, TF over GST control) | 1.09 fold enrichment (6-mer frequency, TF over GST control) | 1.24 fold enrichment (6-mer frequency, TF over GST control) | 1.02 fold enrichment (6-mer frequency, TF over GST control) | 1.01 fold enrichment (6-mer frequency, TF over GST control) | 1.1 fold enrichment (6-mer frequency, TF over GST control) | 1.16 fold enrichment (6-mer frequency, TF over GST control) | 1.18 fold enrichment (6-mer frequency, TF over GST control) | 1.05 fold enrichment (6-mer frequency, TF over GST control) | 1.09 fold enrichment (6-mer frequency, TF over GST control)
GTTTGG | 1.07 fold enrichment (6-mer frequency, TF over GST control) | 1.07 fold enrichment (6-mer frequency, TF over GST control) | 1.04 fold enrichment (6-mer frequency, TF over GST control) |  | 1.05 fold enrichment (6-mer frequency, TF over GST control) |  | 1.01 fold enrichment (6-mer frequency, TF over GST control) | 1.1 fold enrichment (6-mer frequency, TF over GST control) |  | 1.06 fold enrichment (6-mer frequency, TF over GST control) | 1.03 fold enrichment (6-mer frequency, TF over GST control) | 1.24 fold enrichment (6-mer frequency, TF over GST control) | 1.03 fold enrichment (6-mer frequency, TF over GST control) | 1.08 fold enrichment (6-mer frequency, TF over GST control) | 1.06 fold enrichment (6-mer frequency, TF over GST control) | 1.07 fold enrichment (6-mer frequency, TF over GST control)
